This is an account of results in PubChem BioAssay AID1220 (Sanford-Burnham Center for Chemical Genomics, 2008).

Hit rate of the full screen: of about 190,000 compounds, about 1,300 (0.68%) were called active. Rule as the data show it: active = inhibition above about 50%; inactive = the rest. Only a selection was taken, and actives are over-represented in it overall.

In the assay the target is Mannose-6-phosphate isomerase (Homo sapiens) (UniProt P34949). The assay is described as follows: human PMI inhibitors, high substrate, primary screen, biochemical, fluorescence intensity, high mannose 6-phosphate (AID 1220). The settings on record: recombinant PMI enzyme, coupled fluorescence intensity; at 20 µM; hits give high values.
Mannose-6-phosphate isomerase (Homo sapiens), sequence (P34949 whole entry, looked up): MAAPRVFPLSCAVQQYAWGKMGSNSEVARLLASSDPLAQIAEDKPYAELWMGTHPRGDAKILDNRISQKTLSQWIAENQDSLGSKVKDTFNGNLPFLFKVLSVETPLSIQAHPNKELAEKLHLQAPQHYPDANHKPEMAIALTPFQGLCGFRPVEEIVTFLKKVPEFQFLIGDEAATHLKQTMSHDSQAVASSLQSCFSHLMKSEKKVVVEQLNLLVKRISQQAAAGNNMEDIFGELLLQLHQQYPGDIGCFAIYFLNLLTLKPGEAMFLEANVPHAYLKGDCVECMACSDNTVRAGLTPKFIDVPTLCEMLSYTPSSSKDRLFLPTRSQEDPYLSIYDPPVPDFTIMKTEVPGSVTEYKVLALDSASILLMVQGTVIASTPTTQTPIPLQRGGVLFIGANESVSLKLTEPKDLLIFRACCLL
Consider `Cn1c(/N=C/c2cc(Cl)ccc2O)nc2ccccc21`, for which the inhibition – broadly, the relative decrease from the control value, in per cent – is 49.3% (inactive).

Turning to `O=C(C1=C[C@@H](c2ccc(C(F)(F)F)cc2)C[C@@H](OCCCCO)O1)N1CCOCC1`, the inhibition was -1.4% (inactive).

Take `O=C(NCc1ccco1)Nc1ccccc1Cl`: the inhibition was 5.5% (inactive).

Turning to `O=C(O)c1cc(NCc2c(F)cccc2Cl)ccc1N1CCOCC1`, the inhibition was 2.7% (inactive).

Regarding `CC(=O)Nc1cc(Cl)c(N=Cc2ccc(O)cc2O)cc1Cl`, the inhibition is 63.3% (active).

Take `NC(=S)N/N=C\c1c2ccccc2cc2ccccc12`: the inhibition was -132% (inactive).

As for `O=C(CCNC(=O)Cn1ccc2ccccc2c1=O)NCCCN1CCN(c2ccccc2F)CC1`, the inhibition is 54.6% (active).

With `Cc1cc(C)c2c3c(sc2n1)C(c1cccc(F)c1)C(C#N)=C(N)O3` (centres undefined), the inhibition was -7% (inactive).

Consider `CC(=O)c1ccc(N(C)C)c2c(N(C)C)cccc12`, for which the inhibition was 38.5% (inactive).

Take `Cc1nc(SCC(=O)c2ccc(F)cc2)n[nH]1`: the inhibition is 12.9% (inactive).

On to `COc1ccc(NC(=O)CC2C(=O)N(CCc3ccccc3)C(=S)N2Cc2cccnc2)cc1` (centres undefined), for which the inhibition is -8.8% (inactive).

Take `CC1=C(Sc2nc3ccccc3[nH]2)C(=O)NC(C)(C)C1`: the inhibition is 0.2% (inactive).

For the compound `O=C(O)Cc1c(O)ccc2ccccc12`, the inhibition was 9.9% (inactive).

Regarding `Cc1ccc(C(=O)NCCCNc2ccccc2[N+](=O)[O-])cc1`, the inhibition was 1.8% (inactive).

Regarding `CC1=CC(C)(C)N=C(NC#N)N1`, the inhibition was 2.4% (inactive).

With `Cc1cc(C)nc(N/N=C/c2cc3c(cc2[N+](=O)[O-])OCO3)n1`, the inhibition is 1.3% (inactive).

Take `COc1ccc(CCN(C)CCCN2CC(c3ccccc3)CC2=O)cc1OC` (centres undefined): the inhibition was -9.7% (inactive).

`COC(=O)c1nc2cc3c(cc2c(C)c1C(=O)OC)OCO3`: the inhibition was -5.6% (inactive).

As to `Cc1ccc(S(=O)(=O)N(C)C)cc1NC(=O)COC(=O)c1n[nH]c(=O)c2ccccc12`, the inhibition was -8% (inactive).

Regarding `CN(C)c1nc(Oc2ccc(=O)[nH]n2)nc(N2CCCCC2)n1`, the inhibition was -0.1% (inactive).

Consider `O=C1c2cccc3c(O)ccc(c23)C(=O)N1Cc1ccco1`, for which the inhibition is 64.3% (active).

With `Cc1cc(C)c2nc(N)sc2c1`, the inhibition is 7.6% (inactive).

`COc1cc(C2CC(=O)N3CN(Cc4ccccc4)CSC3=C2C#N)ccc1OCc1ccccc1` (centres undefined): the inhibition is 66.3% (active).

As to `COC(=O)C1C(=O)c2c([nH]c(C(=O)OC3CCCC3C)c2C)CC1C` (centres undefined), the inhibition is 12.3% (inactive).

As to `COc1ccc2c(c1)CCC1C2=NN(/C(C)=C/C(C)=O)C1c1cccc(F)c1` (centres undefined), the inhibition is 44.4% (inactive).

For `COc1ccc(OC)c(-n2c(-c3cccc(S(=O)(=O)N(C)C)c3)n[nH]c2=S)c1`, the inhibition is 15.9% (inactive).

Take `COc1cc(C2C(C#N)=C(C)NC3=C2C(=O)CC(C)(C)C3)cc(OC)c1O` (centres undefined): the inhibition was 66.5% (active).

For `NC(=O)Nn1c(CCC(=O)O)ccc1-c1ccc(Br)cc1`, the inhibition was -6.3% (inactive).

For `CCC(O)(C#CCN1CCCCC1)CC`, the inhibition was -6.1% (inactive).

For `COc1ccc(N=Cc2sc(O)c3ccccc23)cc1`, the inhibition was 8.8% (inactive).

With `CCOc1ccc(N=Nc2c(=O)[nH]n3c(C)cc(C)nc23)cc1`, the inhibition is 18% (inactive).

`Cc1ccc(C(=O)ONc2ccc(N=NC(=O)c3ccccc3O)cc2)cc1`: the inhibition was -5.4% (inactive).

With `Cc1cc(C)n2c(SC/C(O)=C(\C#N)c3nc4ccccc4[nH]3)nnc2n1`, the inhibition was 53.4% (active).

On to `Cc1cc(=O)c2ccccc2s1`, for which the inhibition was 0.5% (inactive).

As for `Cc1nc2ccc3[nH]snc3c2n1`, the inhibition is 2.6% (inactive).

In the case of `CN=c1scc(-c2cccs2)n1/N=C/c1ccccc1O`, the inhibition was 14.7% (inactive).

For the compound `Cc1cc2nccc(-c3ccccn3)n2n1`, the inhibition was -0.9% (inactive).

Consider `Cc1nc(-c2ccccc2)ccc1C(=O)O`, for which the inhibition was 0.4% (inactive).

In the case of `O=C(Oc1c(CN2CCOCC2)cc(Cl)c2cccnc12)c1ccccc1Cl`, the inhibition was 57.1% (active).

As for `CCOc1ccccc1NC(=S)NCC1CCCO1` (centres undefined), the inhibition is -3.2% (inactive).

With `Cc1nc2ccc(Cl)cc2nc(C)/c1=N\O`, the inhibition is 32.9% (inactive).

Regarding `Cc1c(Nc2ncnc3nc[nH]c23)c(=O)n(-c2ccccc2)n1C`, the inhibition is 1.1% (inactive).

Consider `CNc1nc2[nH]c(=O)c3c(c2s1)OC(N)=C(C#N)C3c1ccccc1` (centres undefined), for which the inhibition is 52% (active).

As for `O=C(Nc1ccc2c(c1)CCC2)c1ccccc1F`, the inhibition was -3.5% (inactive).

Take `Cc1ccc(Cl)cc1NC(=S)N(CCCN1CCOCC1)Cc1ccco1`: the inhibition was -6.2% (inactive).

As to `CC1CCCCC1N1CN=C(Nc2nc3ccccc3s2)NC1` (centres undefined), the inhibition is 8.2% (inactive).

Take `NC(=O)C1=C[C@H](c2ccc3c(c2)OCO3)C[C@H](OCc2ccc(CO)cc2)O1`: the inhibition is 59.9% (active).

Regarding `c1ccc2cc3c(NCCN4CCOCC4)ccnc3cc2c1`, the inhibition is 57% (active).

For the compound `Cc1ccc(NC(=S)Nc2ccc(S(=O)(=O)N3CCOCC3)cc2)cc1S(=O)(=O)N1CCOCC1`, the inhibition is -1.2% (inactive).

On to `Cn1cc(S(=O)(=O)CC(=O)N2CCCc3ccccc32)c2ccccc21`, for which the inhibition is 6.6% (inactive).

In the case of `O=C1CCCC2=C1C(c1cccc(O)c1)c1c(ccc3ncccc13)N2` (centres undefined), the inhibition is 35.4% (inactive).

For the compound `Cc1ccc(-c2ccc(/C=N/N3C(=O)C4C5C=CC(C6CC56)C4C3=O)o2)c([N+](=O)[O-])c1` (centres undefined), the inhibition is 50.8% (active).

On to `CC(C)N1C(=O)CC(Nc2cccc3cccc(N)c23)C1=O` (centres undefined), for which the inhibition was 64.5% (active).

`Cc1ccc(C(=O)NNC(=O)C2CCN(c3nc(C)cc(C)n3)CC2)cc1`: the inhibition is -8.6% (inactive).

For `O=C(Cc1cccs1)NC(c1ccccc1)c1ccccc1`, the inhibition is -1.3% (inactive).

For `O=C(NCc1ccccc1)C1=C[C@@H](c2coc3ccccc3c2=O)C[C@@H](OCCCCO)O1`, the inhibition is 8.5% (inactive).

Turning to `CC(C)CC(=O)NC(=S)Nc1ccc(S(=O)(=O)N2CCCC2)cc1`, the inhibition was -1% (inactive).

For the compound `O=C(NCc1ccco1)C(C(=O)c1ccccc1)n1ccccc1=O` (centres undefined), the inhibition was 1% (inactive).

Regarding `COc1ccc(/C=N/Nc2cc(N3CCCC3)nc(N3CCCC3)n2)cc1`, the inhibition is 49% (inactive).

On to `CCc1nnc(N/N=C/c2ccccc2F)n1N`, for which the inhibition is 5.2% (inactive).

On to `C=CCOc1c(Cl)cc(CNc2ccc(C)c(Cl)c2)cc1OC`, for which the inhibition is 12.6% (inactive).

Take `O=C(COC(=O)c1nc(Cl)ccc1Cl)Nc1ccc2c(c1)OCO2`: the inhibition was 8.3% (inactive).

Consider `COc1cc(OC)c(C2CC(=O)N3CN(c4ccc(C)cc4)CSC3=C2C#N)cc1OC` (centres undefined), for which the inhibition is 28.2% (inactive).

With `O=c1cc(CO)oc(C(Nc2cccc(C(F)(F)F)c2)c2ccccn2)c1O` (centres undefined), the inhibition was 43.6% (inactive).

Take `CCC(=O)N1c2ccccc2NC2=C(C(=O)CCC2)C1c1ccc(N(C)C)cc1` (centres undefined): the inhibition was 16.3% (inactive).

Turning to `CC(C)(C)[C@H]1C=C(C(=O)N2CCN(Cc3ccc4c(c3)OCO4)CC2)O[C@@H](OCc2ccc(CO)cc2)C1`, the inhibition is 2.7% (inactive).

`Cc1nc2ccc(NC(=O)NCCO)cc2s1`: the inhibition is 3.3% (inactive).

In the case of `COc1cnc(-c2ccccn2)nc1Sc1cccc(Cl)c1`, the inhibition is 2.4% (inactive).

With `CCCCc1cc(=O)oc2cc(O)cc(O)c12`, the inhibition was 64% (active).

Consider `COc1cc(NC(=S)N2CCC(C(O)(c3ccccc3)c3ccccc3)CC2)cc(OC)c1`, for which the inhibition was 52.9% (active).

Regarding `Cc1cc(NC(=O)c2ccccc2F)n(-c2nc3ccccc3[nH]2)n1`, the inhibition was -1.3% (inactive).

For the compound `Cc1[nH]c2ccccc2c1/C=C/C(=O)c1ccccc1`, the inhibition was 3.9% (inactive).

For `CN=C1SC(CC(=O)Nc2cc(Cl)ccc2Cl)C(=O)N1C` (centres undefined), the inhibition was -9.7% (inactive).

Consider `CC(C)CCNC(=O)C(c1ccc(O)cc1)N(Cc1cccs1)C(=O)C1COc2ccccc2O1` (centres undefined), for which the inhibition is 9.3% (inactive).

As for `COc1ccc(CN2CCN(S(=O)(=O)c3ccc(NC(C)=O)cc3)CC2)cc1OC`, the inhibition was -2.1% (inactive).

On to `CCC(C)(C)n1nnnc1C(c1ccncc1)N1CCC(C)CC1` (centres undefined), for which the inhibition is -5.6% (inactive).

Turning to `CC1SCCN1S(=O)(=O)c1ccc2ccccc2c1` (centres undefined), the inhibition was 7.8% (inactive).

With `Cc1onc(-c2c(F)cccc2Cl)c1C(=O)NCCO`, the inhibition was -4% (inactive).

Regarding `CC(C)(C)NC(=S)Nc1cccc(C(F)(F)F)c1`, the inhibition was 2.1% (inactive).

As to `COC(=O)Nc1sc2c(c1C(N)=O)CCC(C)C2` (centres undefined), the inhibition is 59.6% (active).

As to `Clc1cccc(-c2ccc(C=Nc3ccc(N4CCOCC4)cc3)o2)c1Cl`, the inhibition was 63.9% (active).

As to `CCN(CC)c1ccc(/C=N/NC(=O)OC)c(O)c1`, the inhibition is 27.7% (inactive).

Turning to `CCn1cnc2cc(NCc3nc4ccccc4n3Cc3ccccc3)ccc21`, the inhibition was 50.6% (active).

Regarding `O=C1C=C(Nc2ccccc2)C(=O)c2ccccc21`, the inhibition is 57.5% (active).

In the case of `COc1cc(C(=O)O/N=C(\N)c2ccncc2)cc(OC)c1OC`, the inhibition was -11.7% (inactive).

Turning to `COc1ccc(C(=O)CCNc2ccc(C)c(Cl)c2)cc1`, the inhibition was 0.5% (inactive).

As for `CCc1ccc2c(c1)c1nc(C)sc1n2CC(=O)OC`, the inhibition is 5.8% (inactive).

Consider `O=C(Nc1cccc(S(=O)(=O)Nc2ccccc2Cl)c1)c1ccc(Cl)nc1`, for which the inhibition is 7.3% (inactive).

For `O=C(c1cc2ccccc2o1)N1CCCC1`, the inhibition was -0.3% (inactive).

Take `c1cc2[nH]snc2c2nc(C3CC3)nc12`: the inhibition was 54.2% (active).

For the compound `O=C(Cn1cnc2ccccc2c1=O)NCc1cccs1`, the inhibition was 36.2% (inactive).

As for `O=C1N/C(=C/c2ccc(N3CCOCC3)o2)C(=O)N1c1ccccc1`, the inhibition was 9% (inactive).

`COCCn1c(N)c(C(=O)NCC2CCCO2)c2nc3ccccc3nc21` (centres undefined): the inhibition is 71.5% (active).

Consider `Cc1ccc(C)c(N=Cc2cc3c(cc2[N+](=O)[O-])OCO3)c1`, for which the inhibition is 41.6% (inactive).
